Assay results as given in article PMC4552634, “A New Set of Chemical Starting Points with Plasmodium falciparum Transmission-Blocking Potential for Antimalarial Drug Discovery” (PLoS ONE, 2015).
Hit rate of the full screen: of about 13,000 compounds, about 3,200 (25%) showed an effect of 50% or more. The list shows a part of the results.

Each compound was assayed on P. falciparum stage V gametocytes. Conditions: 48 h, 5 µM; inhibitor.
Design: BacTiter-Glo ATP luminescence viability of purified stage V gametocytes in 384-well plates, per cent inhibition versus DMSO

Compound | % Inhibition
Cc1nc2nc(N)nc(N)c2c(C)c1Cc1ccccc1Cl [TCMDC-137668] | -12.71%
Cc1cc(NC(=O)c2coc3cc(F)c(N4CC(C)N(C)C(C)C4)cc23)ccc1-n1ccnc1 (stereo not shown) [TCMDC-141394] | 18.23%
COc1ccc(CC(=O)NC(CCN2CCC3(CCc4ccccc43)CC2)c2ccc(Cl)c(Cl)c2)cc1 (stereo not shown) [TCMDC-141762] | -72.25%
CC(Nc1cc(-c2ccccn2)nc(-c2ccccn2)n1)c1ccccc1 (stereo not shown) [TCMDC-125420] | 24.2%
COc1ccc(C(=C(C)CC(C)C(=O)O)c2ccccc2)cc1 (stereo not shown) [TCMDC-131745] | -8.546%
Cc1ccc(NC(=O)c2ccc(CN3CCCN(Cc4cccc(O)c4)CC3)cc2)cc1C [TCMDC-136427] | 11.16%
COc1ccc2ncc(F)c([C@H](O)CN3CCC(NCc4cc5c(cn4)OCCO5)CC3)c2c1 [TCMDC-135296] | -10.65%
O=C(Nc1ccc(C(F)(F)F)cc1)NC1CCN(CCCCCNC(=O)C2CC2c2ccc(Cl)c(Cl)c2)CC1 (stereo not shown) [TCMDC-136256] | 4.226%
CCN(CCO)CCCC(C)Nc1ccnc2cc(Cl)ccc12 (stereo not shown) [TCMDC-123987] | 30.66%
CCCc1cc(Cc2cnc(N)nc2N)cc2c1OC(C)(C)C2 [TCMDC-138049] | -0.08597%
Oc1ccc(CCCNc2nc(NCc3ccccc3-c3ccccc3)nc(N3CCNCC3)n2)cc1 [TCMDC-133391] | 23.94%
COc1cc2c(cc1S(=O)(=O)c1ccc(NC(=O)c3cc4ccccc4s3)cc1)CCN(C)CC2 [TCMDC-133789] | 17.23%
CCOCCCn1c(=N)c(C(=O)NC(C)c2ccccc2)cc2c(=O)n3cccc(C)c3nc21 (stereo not shown) [TCMDC-124348] | 9.74%
CCOc1c(CCNCCCCNCCc2ccc3ccccc3c2OCC)ccc2ccccc12 [TCMDC-137759] | 109.7%
O=C(N[C@H]1CCN(Cc2ccc(OC3CCN(Cc4ccccc4)CC3)c(Cl)c2)C1)c1ccc(Cl)c(Cl)c1 [TCMDC-140277] | 30.17%
O=C(NCCc1ccc(Cl)c(Cl)c1)[C@@H]1CCCN1C(=O)c1ccc(O)c(-c2cccc(C(F)(F)F)c2)c1 [TCMDC-140822] | 3.039%
COc1ccc(Cn2c(Nc3cccc(C(F)(F)F)c3)nc3cc(C(=O)NC(C)C)cnc32)cc1Cl [TCMDC-138556] | 8.056%
C(=NNc1cc(-c2ccccc2)nc2ccccc12)c1cccnc1 [TCMDC-142052] | -23.81%
Cc1cccc2nc(-c3ccc(-c4cccc(CNCc5cnn(-c6ccccc6)n5)c4)s3)[nH]c12.O=C(O)C(F)(F)F [TCMDC-132972] | -22.07%
COc1cc2ncnc(Nc3ccc(OCc4ccccc4)c(I)c3)c2cc1OC [TCMDC-131944] | -25.01%
CC(O)C(C)(CO)NCc1ccc2c3c(cccc13)-c1ccccc1-2 (stereo not shown) [TCMDC-138117] | 15.45%
O=C(NCCCCN1CCC(c2ccc(C(F)(F)F)cc2C(F)(F)F)CC1)c1ccc(NC(=O)c2ccc(Cl)cc2)cc1 [TCMDC-138343] | -51.81%

Compound | % Inhibition
Cc1ccc(Oc2ccccc2NC(=O)CCc2nc3ccccc3c(=O)[nH]2)cc1 [TCMDC-125459] | 59.46%
Cc1nc(N)nc(N)c1CCCOc1ccccc1Cl [TCMDC-137929] | 3.372%
O=C(/C=C/c1ccc(Cl)c(Cl)c1)N1CCCC(CCCN2CCC(c3c[nH]c4ccccc34)CC2)C1 (stereo not shown) [TCMDC-139505] | 18.14%
Cc1nc(N)nc(N)c1OCc1cccc2c1ccc1ccccc12 [TCMDC-131344] | 22.54%
CO/C(=C\C=C\c1cc2cc(Cl)c(Cl)cc2[nH]1)C(=O)NCCCCN1CCN(c2ccccc2OC)CC1 [TCMDC-139178] | -64.2%
CC(=NN=C(N)N)c1ccc2ccc3ccccc3c2c1 [TCMDC-137667] | 76.83%
O=C(N[C@@H](Cc1ccccc1)CN1CCC(Oc2ccc(F)cc2)CC1)c1ccc(OCCCN2CCCCC2)cc1 [TCMDC-135416] | 28.27%
CCOC(=O)CC[C@H](NC(=O)c1ccc(NS(=O)(=O)c2ccc(-c3cnc(N)[nH]c3=O)cc2)cc1)C(=O)OCC [TCMDC-137679] | 3.183%
CC(C)C(C)(C#N)NC(=O)CSc1nc2ccc([N+](=O)[O-])cc2s1 (stereo not drawn) [TCMDC-123610] | 79.56%
Oc1ccccc1CN1CCC2(CCCN(Cc3ccccc3F)C2)C1 (stereo not shown) [TCMDC-124620] | 28.07%
c1ccc(CCNCc2cccc(-c3ccc(CNc4ccc5ncccc5c4)cc3)c2)cc1 [TCMDC-140724] | 87.5%
CC(=O)c1ccc(-c2ccc(C(=O)NCCCCN3CCC(c4ccc5c(c4OCC(N)=O)CCCC5)CC3)cc2)s1 [TCMDC-134174] | -29.18%
COc1ccc(CN=C(N)Nc2nc(-c3ccc(OCCCn4ccnc4)cc3)cs2)cc1 [TCMDC-138934] | 9.829%
Cc1noc(-c2ccc(NC[C@@H](C)NC[C@H](O)c3cccc(Cl)c3)cc2)n1 [TCMDC-132027] | 14.57%
COc1ccc(C(=O)NC(c2ccc(Cl)cc2Cl)c2cc(Cl)c3cccnc3c2O)cc1 (stereo not drawn) [TCMDC-125549] | 15.16%
Cc1cc2nc(-c3cc(-c4cccc(NS(C)(=O)=O)c4)cnc3N)[nH]c2cc1C [TCMDC-133558] | -28.88%
Cc1ccc(Cn2nc(Cl)c(N3CCCNCC3)cc2=O)cc1NC(=O)Nc1ccc(-c2ccccc2)cc1 [TCMDC-141697] | 91.1%
CCN(C(=O)c1ccc(NC(=O)c2cccs2)cc1)c1nc2c(C)cccc2s1 [TCMDC-125338] | 37.84%
Clc1ccc(-c2ccc(C=NNc3nc(Nc4ccccc4)nc(Nc4ccccc4)n3)o2)cc1Cl [TCMDC-124152] | 3.438%
CCC(CC)NCc1c(O)ccc2c(CNC(CC)CC)c(O)ccc12 [TCMDC-137581] | -56.22%
O=C(Nc1cccc(F)c1)N(Cc1ccc(-c2cccc(CN3CCNCC3)c2)cc1)C1CCN(Cc2ccccc2)CC1 [TCMDC-139638] | 105.9%
